Results: the supplement of paper PMC10981050
Where “and” joins values, the source holds several entries; their conditions need not be identical. Identical values can stand only once. Counter-ions that a name gives are not always drawn.

Key:
Assay in all cases: cell viability relative to vehicle control; higher = less cytotoxic
Conditions in all cases: 10 µM
K562 = system: K562
Procedure, shortened: (§1)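 Screening covered the Selleck bioactive, kinase and epigenetic probe libraries, less identity-inconsistent compounds, on CRISPR-edited mutant clones and isogenic wild-type clones of four leukaemia lines. Cells, at 2000 per well in 50 µL medium, received a single 10 µM acoustically dispensed dose. After 48 h the supernatant was removed and CellTiter-Glo luminescence was read. Viability was analysed in Genedata Screener as percent of the on-plate vehicle control.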

MARIMO = system: MARIMO
Procedure, shortened: as §1

MOLM14 = system: MOLM14
Procedure, shortened: as §1

OCI-AML2 = system: OCI-AML2
Procedure, shortened: as §1

| Structure (SMILES) | cell viability (K562; SRSF2 genotype: SRSF2 P95H/wt) | cell viability (K562; SRSF2 genotype: SRSF2 wt/wt) [%] | cell viability (MARIMO; SRSF2 genotype: SRSF2 P95H/wt) [%] | cell viability (MARIMO; SRSF2 genotype: SRSF2 wt/wt) [%] | cell viability (MOLM14; SRSF2 genotype: SRSF2 P95H/wt) [%] | cell viability (MOLM14; SRSF2 genotype: SRSF2 wt/wt) [%] | cell viability (OCI-AML2; SRSF2 genotype: P95H/wt) [%] | cell viability (OCI-AML2; SRSF2 genotype: wt/wt) [%] |
| --- | --- | --- | --- | --- | --- | --- | --- | --- |
| CC1=C(/C=C/C(C)=C/C=C/C(C)=C\C(=O)O)C(C)(C)CCC1 [Isotretinoin] | 91.5% and 95.7% | 87.2 | 69.3 | 76.9 | 65.4 | 81.5 | 15.7 | 41.8 |
| NC(=O)CCCSc1nc(N)nc(-c2c(Cl)cc3c4c(cccc24)COC3)n1 | 18.9% and 27.3% | 22.6 | 29.3 | 24.6 | 2.36 | 2.58 | 16.6 | 19.6 |
| CC(C)(C)C1CCC(CC2=C(O)c3ccccc3C(=O)C2=O)CC1 (centres undefined) [Buparvaquone] | 76.6% and 81.5% | 77 | 84.1 | 101 | 63.2 | 42.9 | 80.4 | 75.3 |
| Cc1c(C(=O)Nc2ccc(Oc3ccnc4[nH]cc(-c5ccccc5)c34)c(F)c2)c(=O)n(-c2ccc(F)cc2)n1C | 75.3% and 86.8% | 76.8 | 84.7 | 88.2 | 8.77 | 13.1 | 24.8 | 35.5 |
| CC(C)(C)NC(=O)N[C@H](C(=O)N1C[C@H]2[C@@H]([C@H]1C(=O)NC(CC1CCC1)C(=O)C(N)=O)C2(C)C)C(C)(C)C (some centres undefined) [Boceprevir] | 85.6% and 87.6% | 84.2 | 71.3 | 73.2 | 91.1 | 84.3 | 84 | 88.9 |
| O=c1c(O)c(-c2ccc(O)c(O)c2)oc2cc(O)cc(O)c12 [Quercetin (Sophoretin)] | 97.3% and 89.3% | 91.5 | 93.9 | 93.6 | 98.3 | 97.5 | 93.8 | 81.5 |
| C1=Cc2ccccc2Nc2ccccc21 [Iminostilbene] | 101% and 95.4% | 98.1 | 95.5 | 113 | 105 | 108 | 106 | 92.6 |
| COc1ccc(C(=O)Nc2sc3c(c2C(N)=O)CCCC3)cc1OC | 95.4% and 96.5% | 91.5 | 93.8 | 91.9 | 79.8 | 93 | 85.2 | 81.4 |
| Cn1c(=O)cc(N2CCC[C@@H](N)C2)n(Cc2ccccc2C#N)c1=O | 96.9% and 97.8% | 88.7 | 94 | 97.1 | 91.3 | 98.3 | 98 | 101 |
| Cc1cnc(C(=O)O)c[n+]1[O-] [Acipimox] | 99.3% and 96.5% | 97.6 | 96.7 | 100 | 98.8 | 101 | 105 | 104 |
| O=C(O)COc1nn(Cc2ccccc2)c2ccccc12 [Bendazac] | 103% and 104% | 108 | 106 | 111 | 103 | 106 | 111 | 115 |
| COc1cc(O)c2c(=O)c(O[C@@H]3O[C@H](CO)[C@@H](O)[C@H](O)[C@H]3O)c(-c3ccc(O[C@@H]4O[C@H](CO)[C@@H](O)[C@H](O)[C@H]4O)cc3)oc2c1 [Complanatuside] | 105% and 101% | 106 | 108 | 104 | 108 | 106 | 107 | 96.2 |
| C[C@]1(COc2ccc(N3CCC(Oc4ccc(OC(F)(F)F)cc4)CC3)cc2)Cn2cc([N+](=O)[O-])nc2O1 [Delamanid] | 97.1% and 93.5% | 93.5 | 94.6 | 100 | 94.9 | 101 | 83.8 | 88.6 |
| CC(C)Oc1ccc(-c2cnc3c(-c4ccnc5ccccc45)cnn3c2)cc1 | 86.4% and 88.6% | 84.7 | 86.1 | 98 | 84.6 | 90.4 | 82.2 | 78.1 |
| O=C(Nc1cccc(Cl)c1)c1ccccn1 | 99.3% and 105% | 97 | 98.5 | 109 | 112 | 114 | 96.2 | 97 |
| NC(=O)N/N=C/c1ccc([N+](=O)[O-])o1 [Nitrofurazone (Nitrofural)] | 98.5% and 94.8% | 96.7 | 104 | 100 | 96.8 | 99.5 | 102 | 103 |
| C[C@]12CC[C@@H]3c4ccc(O)cc4CC[C@H]3[C@@H]1CC[C@@H]2OC(=O)CCC1CCCC1 [Estradiol Cypionate] | 91.5% and 90.9% | 91.3 | 86.9 | 81.6 | 75 | 84.1 | 55.4 | 53.1 |
| O=C(O)C(Cc1c[nH]c2ccccc12)N1C(=O)c2ccccc2C1=O (centres undefined) | 104% and 96.9% | 103 | 96.8 | 104 | 99.2 | 99.3 | 93.2 | 98.5 |
| O=C1CCN(c2ccccc2)N1 [Phenidone] | 106% and 107% | 103 | 102 | 105 | 100 | 105 | 99.5 | 111 |
| NC(=O)c1cnc2[nH]ccc2c1N[C@@H]1[C@@H]2CC3C[C@H]1C[C@@](O)(C3)C2 | 89.4% and 109% | 98.6 | 70.9 | 71.5 | 13.2 | 9.06 | 15.3 | 19.3 |
| COc1c/c(=C2\C=c3ccccc3=N2)[nH]/c1=C\c1[nH]c(C)cc1C [Obatoclax mesylate (GX15-070)] | 2.96% and 5.97% | 9.27 | 23.4 | 23.6 | 6.74 | 7.58 | 2.7 | 13.3 |
| O=C(NOCC1CC1)c1ccc(F)c(F)c1Nc1ccc(I)cc1Cl | 74.9% and 78.8% | 69.2 | 37.4 | 35.4 | 39.2 | 30.4 | 39.5 | 46.5 |

| Structure (SMILES) | cell viability (K562; SRSF2 genotype: SRSF2 P95H/wt) | cell viability (K562; SRSF2 genotype: SRSF2 wt/wt) [%] | cell viability (MARIMO; SRSF2 genotype: SRSF2 P95H/wt) [%] | cell viability (MARIMO; SRSF2 genotype: SRSF2 wt/wt) [%] | cell viability (MOLM14; SRSF2 genotype: SRSF2 P95H/wt) [%] | cell viability (MOLM14; SRSF2 genotype: SRSF2 wt/wt) [%] | cell viability (OCI-AML2; SRSF2 genotype: P95H/wt) [%] | cell viability (OCI-AML2; SRSF2 genotype: wt/wt) [%] |
| --- | --- | --- | --- | --- | --- | --- | --- | --- |
| COc1nc2ccc(Br)cc2cc1[C@@H](c1ccccc1)[C@@](O)(CCN(C)C)c1cccc2ccccc12 [Bedaquiline] | 74.8% and 74.5% | 85.4 | 70.4 | 69.3 | 51.8 | 75.5 | 38.5 | 55.4 |
| CN1CCC(NC(=O)c2cc(-c3c(O)cc(O)cc3Oc3ccc([N+](=O)[O-])cc3)on2)CC1 | 17.4% and 26.5% | 23.6 | 29.8 | 23.9 | 1.68 | 1.87 | 17.5 | 19.7 |
| COc1cc2c(c(OC)c1OC)-c1c(cc3c(c1OC)OCO3)C[C@H](C)[C@](C)(O)[C@H]2OC(=O)c1ccccc1 [Schisantherin A] | 102% and 111% | 97.5 | 89.3 | 102 | 100 | 102 | 106 | 102 |
| CN1CCN(c2ccc3nc(-c4c(N)c5c(F)cccc5[nH]c4=O)[nH]c3c2)CC1 [Dovitinib Dilactic acid (TKI258 Dilactic aci] | 6.48% and 13.2% | 8.9 | 10.8 | 12.8 | 0.16 | 0.07 | 0.15 | 0.51 |
| COc1cc2c(NC3CCN(C(C)C)CC3)nc(C3CCCCC3)nc2cc1OCCCN1CCCC1 | 5.7% and 1.99% | 3.43 | 1.5 | 1.11 | 0.34 | 0.42 | 0.27 | 0.2 |
| FC(F)(F)Oc1ccc(-c2ccc3nnc(C(F)(F)F)n3c2)cc1 | 91% and 96.6% | 102 | 95.7 | 97.8 | 95.2 | 112 | 89 | 94.4 |
| CC(C)(C)c1cnc(CSc2cnc(NC(=O)C3CCNCC3)s2)o1 | 24.3% and 35.5% | 27.3 | 9.12 | 4.42 | 3.75 | 0.63 | 4.54 | 18.1 |
| Cc1cccc(Nc2ccncc2S(=O)(=O)NC(=O)NC(C)C)c1 [Torsemide (Demadex)] | 100% and 105% | 102 | 101 | 103 | 105 | 101 | 103 | 104 |
| CC[C@H]1OC(=O)[C@@](C)(F)C(=O)[C@H](C)[C@@H](O[C@@H]2O[C@H](C)C[C@H](N(C)C)[C@H]2O)[C@](C)(OC)C[C@@H](C)C(=O)[C@H](C)[C@H]2N(CCCCn3cc(-c4cccc(N)c4)nn3)C(=O)O[C@]12C [Solithromycin] | 91% and 93.4% | 91.2 | 107 | 101 | 89.4 | 94.9 | 94.1 | 93.5 |
| O=C1NC(=O)/C(=C/c2cccc(C(F)(F)F)c2)S1 | 107% and 103% | 110 | 105 | 94.9 | 97.4 | 102 | 111 | 104 |
| C[C@]12CC[C@@H]3c4ccc(O)cc4CC[C@H]3[C@@H]1CC[C@@H]2O [Estradiol] | 97% and 94.8% | 93.8 | 93.2 | 90.2 | 95.3 | 98.6 | 101 | 111 |
| COc1ccc(NS(=O)(=O)c2sc3ccc(Cl)cc3c2C)cc1N1CCNCC1 | 99.5% and 98.2% | 104 | 100 | 99.2 | 96.4 | 106 | 87.9 | 78 |
| CCCCNC(=O)NS(=O)(=O)c1ccc(C)cc1 [Tolbutamide] | 98% and 102% | 102 | 105 | 116 | 102 | 105 | 101 | 110 |
| Cn1cc(-c2ccc3ncc(Cc4ccc5ncccc5c4)n3n2)cn1 | 108% and 96.6% | 98 | 102 | 101 | 87.7 | 101 | 72.5 | 79.3 |
| CN(Cc1ccc(C(C)(C)C)cc1)Cc1cccc2ccccc12 [Butenafine HCl] | 97% and 102% | 91.6 | 84.1 | 105 | 93.4 | 98 | 85.5 | 101 |
| CN(C)c1ccc2c(c1)Sc1cc(N(C)C)ccc1N2 [TRx0237 (LMTX) mesylate] | 35.5% and 35.7% | 20.9 | 20.4 | 18.9 | 5.72 | 2.96 | 6.33 | 10.7 |
| CCN(CC)CCOCCOC(=O)C1(c2ccccc2)CCCC1 [Pentoxyverine Citrate] | 98.4% and 105% | 108 | 92.9 | 104 | 96.4 | 104 | 112 | 97 |
| Cc1cccc(C)c1OCC(=O)N[C@@H](Cc1ccccc1)[C@@H](O)C[C@H](Cc1ccccc1)NC(=O)[C@H](C(C)C)N1CCCNC1=O [Lopinavir (ABT-378)] | 85.5% and 94.8% | 86.7 | 97.4 | 98.2 | 92.2 | 102 | 97.3 | 92.2 |
| O=C1c2c(O)ccc(O)c2C(=O)c2c(NCCNCCO)ccc(NCCNCCO)c21 [Mitoxantrone 2HCl] | 3.59% and 6.17% | 3.76 | 4.5 | 1.79 | 0.19 | 0.15 | 0.48 | 7.36 |
| CCC[C@H](N[C@H]1CCc2cc(F)cc(F)c2C1)C(=O)Nc1cn(C(C)(C)CNCC(C)(C)C)cn1 | 78% and 88.1% | 88.7 | 74.3 | 86.2 | 78 | 88.8 | 73.3 | 72.3 |
| O=C1c2cccc(O)c2C(=O)c2c(O)cc(CO)cc21 [Aloe-emodin] | 92.1% and 94.9% | 83.3 | 95.1 | 94.8 | 92.4 | 95.5 | 82.5 | 76.4 |
